In publication PMC5540273 (PLoS ONE, 2017):

Key:
Details in all cases: concentration: 1 μM, replicates: in singlicate; n = 1
HIPK2 = system: HIPK2
HIPK3 = system: HIPK3
HIPK4 = system: HIPK4
HPK1 = system: HPK1
HUNK = system: HUNK
ICK = system: ICK
IGF1R = system: IGF1R
IKK-alpha = system: T1, IKK-alpha
T1 construct: gene CHUK

IKK-beta = system: T2, IKK-beta
T2 construct: gene IKBKB

IKK-epsilon = system: T3, IKK-epsilon
T3 construct: gene IKBKE

INSRR = system: INSRR
INSR = system: INSR
IRAK1 = system: IRAK1
IRAK3 = system: IRAK3
IRAK4 = system: IRAK4
ITK = system: ITK
[1] = system: JAK1(JH1domain-catalytic)
[2] = system: JAK1(JH2domain-pseudokinase)
[3] = system: JAK2(JH1domain-catalytic)
[4] = system: JAK3(JH1domain-catalytic)
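Also: KINOMEscan kinase panel screen.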

SMILES | %Inh (HIPK2) [%] | %Inh (HIPK3) [%] | %Inh (HIPK4) [%] | %Inh (HPK1) [%] | %Inh (HUNK) [%] | %Inh (ICK) [%] | %Inh (IGF1R) [%] | %Inh (IKK-alpha) [%] | %Inh (IKK-beta) [%] | %Inh (IKK-epsilon) [%] | %Inh (INSRR) [%] | %Inh (INSR) [%] | %Inh (IRAK1) [%] | %Inh (IRAK3) [%] | %Inh (IRAK4) [%] | %Inh (ITK) [%] | %Inh [1] [%] | %Inh [2] [%] | %Inh [3] [%] | %Inh [4] [%]
COc1ccc(NC(=O)Nc2ccc(C)c(-c3ccc(C(=O)Nc4ccncc4)cc3)c2)cc1 [GSK1398475] | 0 | 4 | 0 | 47 | 7 | 0 | 0 | 0 | 0 | 0 | 0 | 30 | 0 | 0 | 0 | 9 | 11 | 0 | 0 | 0
Nc1nc(-c2ccc3c(N)n[nH]c3c2)cc(N2CCCCC2)n1 [GSK2228768] | 0 | 0 | 0 | 32 | 0 | 0 | 0 | 0 | 0 | 29 | 0 | 1 | 0 | 0 | 9 | 18 | 0 | 0 | 0 | 0
O=c1cc(N2CCOCC2)nc2n(Cc3cccc(Cl)c3)ccn12 [GSK2296823] | 0 | 18 | 0 | 37 | 0 | 19 | 1 | 3 | 17 | 35 | 0 | 0 | 60 | 32 | 16 | 19 | 0 | 0 | 10 | 0
CNc1nccc(-c2c(-c3ccc(F)cc3)ncn2C2CCN(C)CC2)n1 [SB-222903] | 5 | 0 | 0 | 0 | 39 | 0 | 0 | 0 | 0 | 0 | 0 | 5 | 0 | 0 | 0 | 5 | 24 | 5 | 5 | 0
Cc1ccc(NC(=O)c2cccc(C#N)c2)cc1-c1ccc(C(=O)Nc2ccncc2)cc1 [GSK1398463] | 0 | 8 | 0 | 40 | 0 | 35 | 14 | 32 | 36 | 15 | 2 | 6 | 24 | 9 | 21 | 16 | 3 | 6 | 39 | 0
FC(F)(F)c1ccc(-c2cc(-c3c[nH]nc3-c3ccccn3)ccn2)cc1 [GW599550] | 0 | 21 | 0 | 26 | 0 | 0 | 28 | 0 | 0 | 47 | 0 | 0 | 25 | 5 | 3 | 11 | 29 | 0 | 14 | 0
Clc1ccc(-c2cc(-c3c[nH]nc3-c3ccccn3)ccn2)cc1 [GW681251] | 0 | 19 | 0 | 24 | 6 | 0 | 4 | 0 | 28 | 3 | 0 | 0 | 43 | 0 | 8 | 16 | 0 | 0 | 2 | 0
O=C(Nc1ccccc1F)NC1CCN(c2ccnc(Nc3ccc(F)cc3)n2)C1 (centres unmarked) [GSK1379722] | 0 | 10 | 0 | 42 | 24 | 100 | 100 | 24 | 23 | 0 | 0 | 0 | 34 | 14 | 14 | 12 | 12 | 0 | 8 | 0
O=C(CCO)NCCn1ccc2ncnc(Nc3ccc(Oc4cccc(C(F)(F)F)c4)c(Cl)c3)c21 | 0 | 0 | 0 | 7 | 0 | 0 | 0 | 0 | 0 | 0 | 0 | 0 | 0 | 0 | 0 | 0 | 0 | 36 | 0 | 0
Cc1cccc(-c2nc(Nc3ccc4[nH]nnc4c3)c3ccccc3n2)n1 [GW867587] | 0 | 0 | 0 | 0 | 37 | 0 | 0 | 0 | 0 | 0 | 0 | 0 | 0 | 0 | 0 | 0 | 0 | 52 | 22 | 0
